37 compounds from PubChem BioAssay (EPA / NIEHS) can be followed below.

The structures appear in SMILES notation. Where “and” joins values, the source holds several entries; their conditions need not be identical. Identical values can stand only once. A structure can be active in one record and inactive in another. Calls of active or inactive are those of the source. Rule for the calls: active = hit-call score of the fitted dose curve at least 0.9, where 1 is the maximum; inactive = score below 0.9.

Read-out in the test: Intercellular Adhesion Molecule 1 (ICAM1), ICAM1 (gene 3383)
The test can be described thus: BSK_hDFCGF_ICAM1: BioMAP Diversity Plus: hDFCGF Assay for Intercellular Adhesion Molecule 1 (ICAM1) Biomarker Activity (AID 2284287). Conditions: primary human foreskin fibroblasts. As to the method:
BSK_hDFCGF is a cell-based, multiplexed-readout assay that uses foreskin fibroblast, a human skin primary cell, with measurements taken at 24 hours after chemical dosing in a 96-well plate.BSK_hDFCGF_ICAM1 is an assay component measured in the BSK_hDFCGF assay. It measures ICAM-1 antibody related to regulation of gene expression using ELISA technology.Data from the assay component BSK_hDFCGF_ICAM1 was analyzed at the endpoint, BSK_hDFCGF_ICAM1, in the positive analysis fitting direction relative to DMSO as the negative control and baseline of activity. Using a type of binding reporter, gain or loss-of-signal activity can be used to understand protein changes. To generalize the intended target to other relatable targets, this assay endpoint is annotated to the 'cell adhesion molecules' intended target family, where the subfamily is 'Immunoglobulin CAM'.
The levels of cell surface (or secreted, indicated by the prefix "s") biomarker endpoints were measured by ELISA. Overt cytotoxicity to cells in confluent adherent cultures (all systems other than the BT system) was assessed by measuring total protein levels using sulforhodamine B (SRB) staining in parallel cultures at the time of biomarker measurements, indicated as SRB endpoints. For proliferation assays for adherent cell types, individual cell types are cultured at sub-confluence and relative cell numbers quantified by SRB staining at time points optimized for each system (48 h: 3C and CASM3C systems; 72 h: BT and HDF3CGF systems; 96 h: SAg system). SRB was performed by staining cells with 0.1% SRB after fixation with 10% TCA and reading wells at 560 nm.Viability and proliferation of PBMC (T cells) was quantified by Alamar Blue reduction for the SAg and BT systems. For PBMC viability (referred to as PBMC Cytotoxicity within the assay endpoint names), cells were plated (75,000/well in a 96-well plate) and then chemical samples added for 1 h before addition of activators, SEB and TSST-1 (20 ng/mL final concentration each). Cells were incubated for 90 h. Then, Alamar Blue (20 uL/well) (Invitrogen, Cat DAL1100) was added for 6 h, and the plates were read with a fluorescence microplate reader at 546/580 nm (excitation/emission). For PBMC proliferation, cells were plated and activated as above but incubated for only 16 h prior to addition of Alamar Blue. Plates were read after 6 h.
Take `FC(F)(F)C(F)(F)CNCC(F)(F)C(F)(F)F`: the result was inactive.
As to `O=C(O)C(F)(F)C(F)(F)C(F)(F)C(F)(F)C(F)(F)C(F)(F)C(F)(F)C(F)(F)C(F)(F)C(F)(F)C(F)(F)C(F)(F)F`, the AC50 was 8.71 µM (active) and the result was inactive.
As for `FC(F)(F)C(F)(F)C(F)(F)C(F)(F)C(F)(F)C(F)(F)CC1CO1` (stereo not given), the outcome was inactive.
In the case of `N=C(N)C(F)(F)C(F)(F)C(F)(F)C(F)(F)C(F)(F)C(F)(F)C(F)(F)F`, the AC50 was 30 µM (active) and the outcome was inactive.
On to `FC(F)(F)C(F)(F)C(F)(F)C(F)(F)C(F)(F)CCI`, for which the outcome was inactive.
Regarding `O=S(=O)(OCCOC(F)(F)F)C(F)(F)F`, the result was inactive.
Still for that read-out and setting: under `OCC(F)(F)C(F)(F)C(F)(F)C(F)(F)C(F)(F)C(F)(F)F` stands “inactive”.
The same measure, in the same setting: the result for `O=C(O)C=C(C(F)(F)F)C(F)(F)F` reads “inactive”; that for `CCO[Si](CCC(F)(F)C(F)(F)C(F)(F)C(F)(F)C(F)(F)C(F)(F)F)(OCC)OCC`, “inactive”.
For `O=C(Cl)C(F)(F)C(F)(F)C(F)(F)C(F)(F)C(F)(F)C(F)(F)C(F)(F)C(F)(F)F`, the result was inactive; the AC50 is 16.5 µM (active) and 19.9 µM (active).
On to `FC(F)(F)C(F)(F)C(F)(F)C(F)(F)C(F)(F)C(F)(F)CCS`, for which the outcome was inactive.
On the same count and under the same terms, under `C=C(C)C(=O)OCC(F)(F)C(F)(F)C(F)(F)C(F)(F)C(F)(F)C(F)(F)C(F)(F)F` stands “inactive”; under `FC(F)(F)C(F)(F)C(F)(F)C(F)(F)C(F)(F)C(F)(F)C(F)(F)C(F)(F)CCS`, “inactive”; under `C=CC(=O)OCC(F)(F)C(F)(F)C(F)(F)C(F)(F)C(F)(F)C(F)(F)C(F)(F)F`, “inactive”.
On the same count and under the same terms, the result for `OCC(F)(F)C(F)(F)C(F)(F)F` reads “inactive”.
Turning to `O=C(O)C(F)(F)C(F)(F)F`, the result was inactive.
The same measure, in the same setting: under `FC1CC(F)(F)C(F)(F)C1(F)F` (stereo not given) stands “inactive”.
Same read-out and setting: under `O=P(O)(O)OCCC(F)(F)C(F)(F)C(F)(F)C(F)(F)C(F)(F)C(F)(F)F` stands “inactive”; under `NC(=O)C(F)(F)C(F)(F)C(F)(F)C(F)(F)F`, “inactive”.
Still for that read-out and setting: under `O=S(=O)(O)C(F)(F)C(F)(F)C(F)(F)C(F)(F)C(F)(F)C(F)(F)C(F)(F)F` stands “inactive”; under `FC(F)(F)C(F)(F)C(F)(F)C(F)(F)CCI`, “inactive”.
`O=C(O)C(F)(OC(F)(F)C(F)(OC(F)(F)C(F)(OC(F)(F)C(F)(F)C(F)(F)F)C(F)(F)F)C(F)(F)F)C(F)(F)F` (stereo not given): the outcome was inactive.
With `O=C(O)C(F)(F)C(F)(F)C(F)(F)C(F)(F)C(F)(F)C(F)(F)C(F)(F)C(F)(F)C(F)(F)C(F)(F)C(F)(F)C(F)(F)C(F)(F)F`, the outcome was inactive.
For `FC(F)(F)C(F)(F)C(F)(F)C(F)(F)C(F)(F)C(F)(F)C(F)(F)C(F)(F)F`, the result was inactive.
The same measure, in the same setting: the result for `FC(F)(F)C(F)(F)C(F)(F)CI` reads “inactive”.
Same read-out and setting: under `FC(F)(Br)C(F)(F)C(F)(F)C(F)(F)C(F)(F)C(F)(F)Br` stands “inactive”.
With `FC(F)(I)C(F)(F)C(F)(F)C(F)(F)I`, the AC50 was 49.8 µM (active) and 46 µM (active) and 53.4 µM (active).
Turning to `O=S(=O)(OCC(F)F)C(F)(F)F`, the outcome was inactive.
Same read-out and setting: the result for `O=C(O)C(F)(F)C(F)(F)C(F)(F)F` reads “inactive”.
Still for that read-out and setting: under `C=CC(F)(F)C(F)(F)C(F)(F)C(F)(F)C(F)(F)C(F)(F)C(F)(F)C(F)(F)C=C` stands “inactive”; under `Cc1ccc(S(=O)(=O)OCC(F)(F)C(F)(F)C(F)(F)C(F)(F)C(F)(F)C(F)F)cc1`, “inactive”.
Still for that read-out and setting: under `O=C(O)C(F)(OC(F)(F)C(F)(OC(F)(F)C(F)(F)C(F)(F)F)C(F)(F)F)C(F)(F)F` (stereo not given) stands “inactive”.
Consider `C=CC(F)(F)C(F)(F)C(F)(F)C(F)(F)C(F)(F)C(F)(F)C(F)(F)C(F)(F)F`, for which the result was inactive.
Consider `O=C(CC(=O)C(F)(F)C(F)(F)F)C(F)(F)F`, for which the result was inactive.
`FC(F)(F)C(F)(F)C(F)(F)C(F)(F)C(F)(F)C(F)(F)C(F)(F)I`: the result was inactive.
On the same count and under the same terms, under `OCC(F)(F)C(F)(F)C(F)(F)C(F)(F)C(F)(F)C(F)F` stands “inactive”.
The same measure, in the same setting: the result for `OCCCC(F)(F)C(F)(F)C(F)(F)F` reads “inactive”.

Usually AC50 stands for the midpoint of the concentration-response curve, whichever way the signal moves.
